According to ChEMBL document CHEMBL4888484, “Replenishing the malaria drug discovery pipeline: Screening and hit evaluation of the MMV Hit Generation Library 1 (HGL1) against asexual blood stage Plasmodium falciparum ,using a nano luciferase reporter read-out” (2022):
The whole screen tested about 4,800 compounds, of which about 420 (8.8%) showed an effect of 50% or more. This is one part of a sample in which strong results are shown more often than they occur.

Test system: Plasmodium falciparum
Assay: Confirmatory screen in NF54 nanoGlo assay, in single point, at 2uM, 72h
Format: functional, Erythrocyte
Conditions: timepoint 72 hour

Row | Compound | % Inhibition [%]
1 | O=C(C[C@H]1CCC(=O)N(CC2CC2)CC1)Nc1ccccc1F | 4
2 | COc1ccc(-c2cc(C(=O)N[C@H]3CCN(c4ccc(=O)n(C)n4)C3)c(C)n2C)cc1 | 62
3 | Clc1cccc(CNCCCNc2ccncc2)c1Cl | 71
4 | CN1CCN(C(=O)[C@@H]2Cc3ccccc32)CC1 | 2
5 | CCOc1ccc2ccccc2c1C(=O)Nc1cc(C)nn1-c1nc2c(c(=O)[nH]1)CCC2 | 94
6 | CCOC(=O)C(Nc1cccc(NC(C(=O)OCC)C(=O)OCC)c1)C(=O)OCC | -16
7 | CC(C)(C)c1ccc(C(=O)N[C@H]2CCCC[C@@H]2NC(=O)c2ccc(C(C)(C)C)cc2)cc1 | -5
8 | O=c1cc2n(c(=O)[nH]1)CC(c1ccccc1)=NN2 | 4
9 | COc1ccccc1C(=O)NC1=C(C)Nc2ncnn2[C@H]1c1c[nH]c2ccccc12 | -5
10 | CCc1nnc2ccc(S(=O)(=O)Nc3ccc(F)c(F)c3)cn12 | -6
11 | O=C(Nc1cccc2cccnc12)c1ccccn1 | 80
12 | Cc1cnc(-n2cnnc2)c(-c2ccc(S(C)(=O)=O)cc2)c1 | -3
13 | Fc1ccc(-c2csc(N3CCC[C@H](c4cn[nH]c4)C3)n2)cc1 | -1
14 | CC[n+]1c(C)sc2cc(-c3ccccc3)sc21 | -15
15 | O=C(Nc1nc2ccc(F)cc2s1)c1cccc2c(Br)cccc12 | -1
16 | c1ccc(N2CCN(CCN[C@H]3CCc4cc5c(cc43)CCC5)CC2)cc1 | 8
17 | CCCOc1ccc(Nc2cc(C)nc3ccc(Cl)cc23)cc1 | 42
18 | Cc1nn(C)c2c(N3CCc4ccccc4C3)nc(C3CC3)nc12 | -7
19 | FC(F)Oc1cccc(-c2cc(C(F)(F)F)c3c(-c4ccc5c(c4)OCO5)noc3n2)c1 | 8
20 | C[C@H]1CCC[C@@H](NCCc2ccccc2)CCC/C=C/c2cc(O)cc(O)c2C(=O)O1 | 77
21 | CC(=O)N1CCC(Nc2ccc3c(c2)CCC(=O)N3)CC1 | -17
22 | c1ccc(NC(Nc2nnn[nH]2)=C(c2ccccc2)c2ccccc2)cc1 | 0
23 | CC(C)Oc1cccnc1C(=O)N(C)c1cnn(C)c1 | -5
24 | Cn1nc(C(=O)N2CCCCC[C@H]2C2CCCCC2)ccc1=O | -10
25 | COc1ccc(-c2nnc(COc3ccc(-c4ccccc4)cc3)s2)cc1 | -7
26 | O=C(NCCCN1CCOCC1)c1ccc(-c2cnc(NC3CCCCC3)nc2)cc1 | -8
27 | O=C1C2C3C=CC(C3=C(c3ccccc3)c3ccccc3)C2C(=O)N1CCO (stereo not given) | -5

Row | Compound | % Inhibition [%]
28 | Cc1ccc(S(=O)(=O)c2c(NS(=O)(=O)c3ccc(F)cc3)n(CCc3ccccc3)c3nc4ccccc4nc23)cc1 | 100
29 | Nc1nc(N2CCN(c3ccc(F)c(Cl)c3)CC2)cc([C@H]2C[C@@H](N)C2)n1 | 32
30 | COC(=O)COc1nonc1-c1ccccc1 | 7
31 | COc1ccc(C)c2sc(N(CCCn3ccnc3)C(=O)Cc3ccc(F)cc3)nc12 | 79
32 | Clc1ccc(Cn2cc(CNCCCn3ccnc3)c3ccccc32)c(Cl)c1 | 98
33 | Cc1cc(-n2nnc3ccccc32)nc(C)n1 | 4
34 | CC(C)(C)NC(=O)CNC(=O)c1cccc(F)c1 | -13
35 | O=C(NCCN1CCCCC1)c1n[nH]c2c1CCc1ccccc1-2 | 1
36 | O=C(O)c1cc2c(cc1C(=O)Nc1ccc(Cl)cc1)=[O+]c1ccccc1-c1ccccc1[O+]=2 | -17
37 | Cc1ccc(C(=O)Nc2ccc(N3CCN(CCC#N)CC3)cc2C(=O)O)cc1 | -12
38 | Cc1ccc(-c2cc(O)cc(CC[C@H]3CCCCN3)c2)c(C)n1 | 53
39 | O=C(Cc1ccc(N(Cc2cccc(F)c2)C(=O)C2CCCC2)cc1)NCCN1CCCCC1 | 54
40 | COc1cccc(NC(=O)c2ccccc2C(=O)OCCN2CCOCC2)c1 | -2
41 | Cc1ccc2c(c1)[C@@H](O)C[C@@H](C)N2C(=O)c1ccco1 | -7
42 | CCc1ccccc1NC(=O)c1sccc1S(=O)(=O)N1CCc2ccccc2C1 | 2
43 | COCCNc1nc(-c2ccccc2OC)c2c(N)n(-c3ccc(F)cc3)nc2n1 | -6
44 | CCCc1cc(-c2nc(-c3ccc(-n4nc(C)cc4N)cc3)no2)n(C)n1 | 48
45 | COc1ccc(CN2CCC(C(=O)NCCCN3CCOCC3)CC2)c(OC)c1 | 4
46 | Cc1cn([C@H]2C[C@@H](OC(=O)c3ccccc3)[C@@H](CO)O2)c(=O)[nH]c1=O | -6
47 | CN(Cc1ccc(-c2ccccc2)cc1)c1cc([C@H]2C[C@@H](N)C2)nc(N)n1 | 49
48 | COC(=O)c1nc2ccccc2c(-c2cn(-c3ccc(C(F)(F)F)cc3)nn2)c1C(=O)OC | 1
49 | COc1cccc(CNC(=O)CCC(=O)N(c2ccccc2)c2ccccc2)c1 | 7
50 | Cc1cc(F)ccc1NC(=O)Cn1nc(C2CC2)c2c(C(F)F)cc(=O)[nH]c21 | -4
51 | CN1CCC(N2CCN(Cc3ccc4cc(O)ccc4c3)CC2)CC1 | 46
52 | Cc1cccc2ncnc(N(C)[C@@H](C)Cc3ccc(O)cc3)c12 | 79
53 | Cc1cc(C(=O)Nc2ccc3ccccc3c2)co1 | -5
54 | CS(=O)(=O)N1CC[C@H](CC(=O)N2CCN(c3ccc(F)cc3)CC2)C1 | -14

Row | Compound | % Inhibition [%]
55 | COc1ccccc1Nc1c(-c2cccs2)nc2ccccn12 | -2
56 | COc1ccc2ccccc2c1C(=O)Nc1ccc(N2CCN(C)CC2)c(Cl)c1 | 5
57 | O=C(Nc1ccncc1)c1ccc2ccccc2n1 | 0
58 | CCc1ccc(NC(=O)[C@H]2CCCN(c3nc4cccnc4n(Cc4ccccc4)c3=O)C2)cc1 | -6
59 | Cc1ccc(C)c(NC(=O)CN2CCC3(CC2)NC(c2ccc(OC(F)(F)F)cc2)=NO3)c1 | -3
60 | Nc1nc2c(s1)CN(CCc1ccccc1)CC2 | 38
61 | CC(C)c1ccc(Oc2cnn(-c3cccc(Cl)c3)c(=O)c2Nc2cccc(C(=O)NC3CC3)c2)cc1 | 48
62 | COc1ccc(-n2nnnc2[C@@H](NCCc2c[nH]c3ccccc23)C(C)C)cc1 | -1
63 | COc1ccc2[nH]c3c(c2c1)CC(C(=O)O)NC3c1ccc(OC)c(CN2CCN(c3ccccc3F)CC2)c1 (stereo not given) | 76
64 | CC(C)(C)c1ccc(C(=O)N[C@H]2C[C@@H]3CC[C@H]2C3)cc1 | 8
65 | Brc1ccc2c(c1)CN(Cc1c[nH]cn1)CCO2 | 4
66 | CC(C)(C)OC(=O)Nc1cccc(N)n1 | 1
67 | CC(C)NC(=O)N(C)Cc1ccc(F)cc1 | 0
68 | Cc1nc(C(=O)Nc2[nH]c(=O)ncc2F)c(-c2ccccc2)o1 | 85
69 | O=C(c1ccccc1)N1N=C(C(F)(F)F)C2CCCCCC21O (stereo not given) | -11
70 | N[C@@H](CO)c1cccc(Br)c1 | 7
71 | O=C(c1ccc(O)cc1)C1CCN(C[C@H](O)C(F)(F)F)CC1 | 5
72 | Cc1ccc(S(=O)(=O)N2CCN(C(=O)N3CCOCC3)[C@@H]2C)cc1 | -8
73 | CCn1nccc1CNc1cc(Cl)cc2c1OCC2 | -8
74 | C[C@@H](NC(=O)Nc1ccc(Cl)c(Cl)c1)C(=O)O | 5
75 | O=S1(=O)NCCCCN1Cc1ccccc1 | -6
76 | CN1CCN(C2(CNc3ccnc4ccccc34)CCCC2)CC1 | 91
77 | Cc1nn(C(C)(C)C)c2nc(C3CC3)cc(C(=O)N(C)c3ccccc3)c12 | 81
78 | COc1ncccc1C(=O)NC[C@H](C)S(N)(=O)=O | 4
79 | Cc1nn(C)cc1-c1cc(C(F)(F)F)nc(N2CCOCC2)n1 | -5
80 | Cc1csc(NC(=O)NCCc2cc(F)cc3c2OCOC3)n1 | -14
81 | Oc1cc(-c2ccc3ccccc3c2)[nH]n1 | -11

Row | Compound | % Inhibition [%]
82 | N#Cc1ccc(NCCc2ccc(O)cc2)cn1 | -9
83 | O=C(CCn1nc(-c2cccc(Cl)c2)ccc1=O)NCc1ccc(F)cc1F | -2
84 | COc1ccc(OC)c(S(=O)(=O)N2C[C@H]3CCCC(=O)N[C@H]3C2)c1 | -4
85 | Cc1cc(N)n(-c2nc(-c3ccccc3)cc(=O)[nH]2)n1 | 1
86 | O=C(O)c1cc(N2CCC(Cc3ccccc3)CC2)ccc1NC(=O)C1CCC1 | -14
87 | Cc1cccc(C(=O)Nc2ccc(N3CCCCCC3)cc2C(=O)O)c1 | -10
88 | O=C(Cn1cccc1-c1nc(-c2ccc(F)c(Br)c2)no1)N1CCc2ccccc2C1 | 1
89 | CN(CC(=O)N(C)C1CCC(c2ccccc2)CC1)c1cnccn1 (stereo not given) | -8
90 | CN(Cc1nccn1C)C(=O)c1cc2ccccc2[nH]1 | 5
91 | Cc1nn(-c2nc3ccccc3[nH]2)c2c1[C@@H](c1cccnc1)CC(=O)N2 | 79
92 | Cc1nnc2ccc(S(=O)(=O)Nc3cc(F)cc(F)c3)cn12 | -4
93 | CC(C)(C)OCCON=C(N)c1cccs1 | 10
94 | Cc1ccc(Cn2c(=O)c(N3CCC[C@H](C(=O)NCc4ccccc4F)C3)nc3ccccc32)cc1 | -4
95 | Cc1onc(N)c1S(=O)(=O)Nc1ccncc1 | -7
96 | O=C(c1ccccc1Cl)N1CCC[C@H](n2cnc3ccccc3c2=O)C1 | 18
97 | Cc1cc(NC(=O)c2ccc(COc3ccc4ccccc4c3)o2)nn1C | -3
98 | Cc1nc2cc(NC(=O)c3cccs3)ccc2o1 | -8
99 | O=S(=O)(c1ccc(Cl)cc1)N1CCN(C2CCCC2)CC1 | 2
100 | COc1ccc(-c2nccn3cc(C(=O)N4CCN(c5cccc(OC)c5)CC4)nc23)cc1 | -6
101 | Cc1cc(NC(=O)Cn2ncnc2-c2cccc(C#N)c2)n(C)n1 | -1
102 | CC(C)c1cc(=O)[nH]c(-n2nc(C3CC3)cc2NC(=O)Cc2ccc(Cl)cc2)n1 | 69
103 | CCS(=O)(=O)C1CN(C(=O)c2ccnn2C2CCCC2)C1 | -7
104 | O=C(c1ccoc1)N1CCC[C@H](C(=O)N2CCN(C(c3ccccc3)c3ccccc3)CC2)C1 | -1
105 | Fc1cccc(Br)c1C1CC(c2cccnc2)Nc2ncnn21 (stereo not given) | -9
